Compounds with a hit are over-represented: about 2.9% of the library has one in this group of screens.
PLCb3 inh – PLC-beta3 (human) inhibition, primary screen. Purified PLC-beta3, fluorogenic substrate, fluorescence. inhibition, % at 12.2 µM. actives 0.18% (n = 370,000). AID 720704; in the data active means inhibition above about 11%
KLK7 zymogen act – activators of human kallikrein-7 zymogen; actives 0.9% (n = 370,000); purified proKLK7, EDANS-DABCYL substrate fluorescence; 100% is mature enzyme control, 0% vehicle; activation, % at 7 µM; P49862;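 active means activation above the mean of all tested compounds plus 3 SD, computed per campaign excluding outliers beyond control limits, cut at about 13% in these data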
Target sequence (P49862 whole entry, looked up): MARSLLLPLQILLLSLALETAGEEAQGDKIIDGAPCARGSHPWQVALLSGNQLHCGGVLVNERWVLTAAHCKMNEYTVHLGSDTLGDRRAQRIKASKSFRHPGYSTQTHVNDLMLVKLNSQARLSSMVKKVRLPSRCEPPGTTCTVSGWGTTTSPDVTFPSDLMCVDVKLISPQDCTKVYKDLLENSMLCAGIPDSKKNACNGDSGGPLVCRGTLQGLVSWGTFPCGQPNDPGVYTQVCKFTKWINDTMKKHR
ADAM10 inh – inhibits human ADAM10; recombinant ADAM10, EDANS/DABCYL FRET peptide cleavage, 3 h; inhibition, % at 7 µM; actives 0.62% (n = 370,000); O14672;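 active means inhibition above a per-campaign cutoff equal to the mean of compounds falling between control-based bounds plus 3 SD, cut at about 20% in these data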
PLCg1 inh – inhibitors of human phospholipase C gamma1; purified PLC-gamma1, fluorogenic substrate, fluorescence; inhibition, % at 12.2 µM; actives 0.84% (n = 370,000); AID 720700; in the data active means inhibition above about 9.5%
ADAM17 inh – inhibits human ADAM17; P78536; recombinant ADAM17, EDANS/DABCYL FRET peptide cleavage; inhibition, % at 6.95 µM; actives 0.83% (n = 370,000); AID 720648;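 active means inhibition above the mean of compounds lying between control limits plus 3 SD, set per campaign, cut at about 8.5% in these data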
ADAM10 ctr – counter-screen for ADAM17 exosite inhibitors: inhibitors of human ADAM10; inhibition, % at 6.95 µM; actives 47% (n = 2,900); recombinant ADAM10, EDANS/DABCYL FRET peptide cleavage, 3 h; shares compounds with ADAM17 inh; AID 743256;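 active means mean inhibition over the triplicate runs exceeds the activity threshold set in the earlier primary screen, cut at about 20% in these data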
ADAM17 confirm – human ADAM17 inhibition, confirmation; shares compounds with ADAM17 inh; recombinant ADAM17, EDANS/DABCYL QFRET peptide cleavage; inhibition, % at 6.95 µM; actives 65% (n = 2,900);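 active means mean inhibition across replicates above the hit cutoff set in the primary screen, cut at about 8.5% in these data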
Hits are given with their value.

For Cc1ccc(NC(=O)C2CCN(S(=O)(=O)c3cccc4nonc34)CC2)cc1 the results were PLCb3 inh inactive, KLK7 zymogen act inactive, ADAM10 inh inactive, PLCg1 inh inactive and ADAM17 inh inactive.
Screening COCCCNC(=O)C[C@H]1C[C@H](C(=O)N2CCCCC2)[C@@]2(C)c3[nH]c4ccc(Cl)cc4c3CCN2C1=O returned PLCb3 inh inactive, KLK7 zymogen act inactive, ADAM10 inh inactive, PLCg1 inh inactive and ADAM17 inh inactive.
Nc1nc(N)c(Br)c(Nc2ccc(Cl)c(Cl)c2)n1 was read as PLCb3 inh inactive, KLK7 zymogen act inactive, ADAM10 inh inactive, PLCg1 inh inactive, ADAM17 inh 10, ADAM10 ctr inactive and ADAM17 confirm inactive.
Screening C/C(=N\NC(=S)NCCc1ccccc1)c1ccc(Cl)cc1 returned PLCb3 inh inactive, KLK7 zymogen act inactive, ADAM10 inh inactive, PLCg1 inh inactive, ADAM17 inh 9.6, ADAM10 ctr inactive and ADAM17 confirm inactive.
For O=C(O)Cc1csc2ccccc12 the results were PLCb3 inh inactive, KLK7 zymogen act inactive, ADAM10 inh inactive, PLCg1 inh inactive, ADAM17 inh 10.0, ADAM10 ctr inactive and ADAM17 confirm inactive.
CSc1ccccc1NC(=O)CN(C)C(=O)C1CC(=O)N(C(C)c2ccccc2)C1 (stereo unspecified) was read as PLCb3 inh inactive, KLK7 zymogen act inactive, ADAM10 inh inactive, PLCg1 inh inactive and ADAM17 inh inactive.
`COc1ccc([C@H]2C[C@H](O)[C@@H](n3cc(COC(=O)c4ccccc4)nn3)CN2Cc2cccs2)cc1` gave PLCb3 inh inactive, KLK7 zymogen act inactive, ADAM10 inh inactive, PLCg1 inh inactive, ADAM17 inh 9.3, ADAM10 ctr inactive and ADAM17 confirm inactive.
CCN(Cc1ccccc1)CC(O)COC(c1ccc(OC)cc1)c1ccc(OC)cc1 (stereo unspecified) was read as PLCb3 inh inactive, KLK7 zymogen act inactive, ADAM10 inh inactive, PLCg1 inh inactive, ADAM17 inh 11, ADAM10 ctr inactive and ADAM17 confirm inactive.
COc1ccc2c(c1)SCCC2=O was read as PLCb3 inh inactive, KLK7 zymogen act inactive, ADAM10 inh inactive, PLCg1 inh inactive and ADAM17 inh inactive.
`COCCCN(CCC#N)C(=O)c1c(-c2c(Cl)cccc2Cl)noc1C` gave PLCb3 inh inactive, KLK7 zymogen act inactive, ADAM10 inh inactive, PLCg1 inh inactive and ADAM17 inh inactive.
`Cc1ccc(OCCNC(=O)C(C)SCC(=O)Nc2ccc(F)cc2)cc1` (stereo unspecified) gave PLCb3 inh inactive, KLK7 zymogen act inactive, ADAM10 inh inactive, PLCg1 inh inactive and ADAM17 inh inactive.
Screening COc1ccc(-n2c(C)nc3cc(C(=O)NCc4ccco4)ccc32)cc1 returned PLCb3 inh inactive, KLK7 zymogen act inactive, ADAM10 inh inactive, PLCg1 inh inactive and ADAM17 inh inactive.
For OC(c1ccccc1)(c1ccccc1)C1CCN(CCCOc2ccc(C(F)(F)F)cc2)CC1 the results were PLCb3 inh inactive, KLK7 zymogen act inactive, ADAM10 inh inactive, PLCg1 inh inactive, ADAM17 inh 11.1, ADAM10 ctr 24.2 and ADAM17 confirm 9.8.
Cc1cccc(NC(=S)N=Nc2c(O)[nH]c3ccccc23)c1 was read as PLCb3 inh inactive, KLK7 zymogen act inactive, ADAM10 inh inactive, PLCg1 inh 10.9, ADAM17 inh 9.9, ADAM10 ctr 26.6 and ADAM17 confirm 12.8.
Clc1ccc(OCCOCCOc2cccc3cccnc23)c(Br)c1 was read as PLCb3 inh inactive, KLK7 zymogen act inactive, ADAM10 inh inactive, PLCg1 inh inactive, ADAM17 inh 8.9, ADAM10 ctr inactive and ADAM17 confirm 13.
`CC1Cc2ccccc2N1C(=S)NC1CCCC1` (stereo unspecified) gave PLCb3 inh inactive, KLK7 zymogen act inactive, ADAM10 inh inactive, PLCg1 inh inactive and ADAM17 inh inactive.
For CCCCNC(=O)/C=C/c1cccs1 the results were PLCb3 inh inactive, KLK7 zymogen act inactive, ADAM10 inh inactive, PLCg1 inh inactive and ADAM17 inh inactive.
Screening O=C(Cc1ccc(S(=O)(=O)N2CCCCC2)s1)Nc1ccc(F)c(F)c1 returned PLCb3 inh inactive, KLK7 zymogen act inactive, ADAM10 inh inactive, PLCg1 inh inactive, ADAM17 inh 10.0, ADAM10 ctr 36 and ADAM17 confirm 13.
Screening CC(C)=CCc1cc([C@@H]2COc3c(ccc4c3C=CC(C)(C)O4)C2)c(O)cc1O returned PLCb3 inh inactive, KLK7 zymogen act inactive, ADAM10 inh inactive, PLCg1 inh inactive, ADAM17 inh 13, ADAM10 ctr inactive and ADAM17 confirm inactive.
`Cc1ccc(NC(=O)c2ccc(S(=O)(=O)N3CCOCC3)cc2)nc1` gave PLCb3 inh inactive, KLK7 zymogen act inactive, ADAM10 inh inactive, PLCg1 inh inactive and ADAM17 inh inactive.
Screening CCC(C)c1ccc(O)c(NC(=O)c2cncc(Br)c2)c1 (stereo unspecified) returned PLCb3 inh inactive, KLK7 zymogen act inactive, ADAM10 inh inactive, PLCg1 inh inactive, ADAM17 inh 10, ADAM10 ctr inactive and ADAM17 confirm 9.8.
COc1cccc2[nH]c3c(N4CCC(C)CC4)ncnc3c12 was read as PLCb3 inh inactive, KLK7 zymogen act inactive, ADAM10 inh inactive, PLCg1 inh inactive and ADAM17 inh inactive.
For COc1ccc(/C=C(\C)C(=O)c2c(C)cc(C)[nH]c2=O)cc1 the results were PLCb3 inh inactive, KLK7 zymogen act inactive, ADAM10 inh inactive, PLCg1 inh inactive and ADAM17 inh inactive.
For Cc1ccc(NC(=S)NNC(=O)c2c([N+](=O)[O-])c(C)nn2C)cc1 the results were PLCb3 inh inactive, KLK7 zymogen act inactive, ADAM10 inh inactive, PLCg1 inh inactive, ADAM17 inh 12, ADAM10 ctr 25 and ADAM17 confirm 12.

Source: PubChem (The Scripps Research Institute Molecular Screening Center)
